# From PubChem BioAssay
# Inconclusive results are not listed. Activity calls are given as the source filed them. Cut-off read from the data, not from the text of the source, unless noted: active = response above about 15%; inactive = the rest.
# Tests used:
# [1] = rapamycin-like changes in RPL19A-GFP expression – cell-based, S. cerevisiae, multiplex flow cytometry, primary screen (AID 1862; in the data active = percent of DMSO control GFP below about 86%;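 note: lower values mimic rapamycin by blocking the RPL19A rise seen in DMSO cells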); conditions: S. cerevisiae RPL19A-GFP strain, flow cytometry fluorescence, 3 h; at 10 µM; stronger effect = lower value
# [2] = TOR pathway GLN3 branch reporter MEP2-GFP changes – S. cerevisiae, multiplex flow cytometry, primary screen (AID 1867;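 active = GFP response, as percent of the DMSO control, above the screen-wide mean plus 3 SD, about 139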;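 note: median GFP channel fluorescence of barcode-gated MEP2-GFP cells measured by flow cytometry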); conditions: S. cerevisiae MEP2-GFP strain, 3 h, at 10 µM, stronger effect = higher value, 100% means same as DMSO wells
# [3] = TOR pathway RTG branch CIT2 reporter changes – S. cerevisiae, GFP fusion, multiplex flow cytometry, primary screen (AID 1870;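 active = percent response above a set limit, the screen-wide mean plus 3 SD, cut at about 130% in these data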;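 note: barcoded CIT2-GFP strain pooled with four other GFP strains with rapamycin as positive control; median GFP fluorescence per well over plate mean of DMSO wells so 100% = DMSO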); conditions: S. cerevisiae CIT2-GFP expression, 3 h, at 10 µM, stronger effect = higher value
# [4] = TOR pathway LAP4-GFP level changes – S. cerevisiae, multiplex flow cytometry, primary screen (AID 1873;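 active = GFP signal, as percent of the solvent control, above the screen mean plus 3 SD, about 149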); conditions: S. cerevisiae LAP4-GFP expression, 3 h, at 10 µM, stronger effect = higher value
# [5] = yeast AGP1-GFP level changes, GLN3 branch – cell-based, multiplex flow cytometry, S. cerevisiae, primary screen (AID 1887;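 active = GFP signal above the screen-wide mean plus 3 SD, that is over about 124.5% of the solvent control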;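 note: AGP1-GFP fusion strain of S. cerevisiae within a five-strain barcoded multiplex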); conditions: 3 h, at 10 µM, stronger effect = higher value
# [6] = reduced mouse 2C T cell binding to pMHC/ICAM-1 vesicles – MLPCN validation set, flow cytometry, LFA-1/ICAM-1 modulator project, pilot screen (AID 2523;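 active = response below a set limit, under 55% cells CD8-positive and vesicle-bound, and CD8 cells' 90th-percentile brightness under 279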;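 for vesicle binding response: mean PE anti-B7-1 fluorescence of CD8+ cells relative to row control; 100% = QL9-loaded vesicles with DMSO vehicle in the same plate row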); conditions: 2C mouse CD8+ T cells, at 7 µM, stronger effect = lower value; double positive events: measured here: CD8+/vesicle+ event percentage
# [7] = target: Integrin beta-1 (Homo sapiens) + Integrin alpha-4 (Homo sapiens) (UniProt P13612+P05556); test: alpha4beta1 integrin LIBS antibody binding reduction – U937 cells, HUTS-21 mAb, flow cytometry, validation set, VLA-4 allosteric modulator project, pilot screen (AID 2674;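 active = inhibition above 50%, about 3 SD of the validation set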;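 note: antibody binding induced by the VLA-4 ligand LDV present at three times its Kd; 0% = LDV ligand with antibody and no compound and 100% = antibody without LDV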); conditions: HUTS-21 LIBS mAb binding, at 6.7 µM, stronger effect = higher value, binding induced by LDV ligand
# [8] = calorie-restriction mimetic ROS inhibitors, yeast – validation compound set, pilot screen (AID 2706;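 active = superoxide response below 65% of plate, a cut near 3 SD across the whole screen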;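 note: yeast exposed to compound for one week at 30 degrees C before staining; 100% = mean of all compound wells on the same plate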); conditions: S. cerevisiae aging, superoxide DHE fluorescence; at 10 µM; stronger effect = lower value
# [9] = target: Beta-adrenergic receptor kinase 1 (Homo sapiens) (UniProt P25098); test: GRK2 binders displacing RNA aptamer, biochemical, validation, human GRK2, bead flow cytometry (AID 488806;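 active = aptamer binding inhibition above 30%, about 3 SD of noise from non-fluorescent compounds; inactive = inhibition at or below 30%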); conditions: bead-bound GRK2, FAM-aptamer displacement, at 10 µM, stronger effect = higher value
# [10] = target: Beta-2 adrenergic receptor (Homo sapiens) (UniProt P07550); test: agonist-induced loss of surface beta2AR – cell-based, FAP fluorogen, flow cytometry, validation set, pilot screen (AID 504459;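 active = percent response above 42, roughly 3 SD of non-fluorescent test compounds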;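 note: agonist-driven loss of surface beta2AR via internalization measured by FAP dye flow cytometry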); conditions: Am2.2-beta2AR cells, at 10 µM, stronger effect = higher value
# [11] = target: AP-2 complex subunit beta (Homo sapiens) (UniProt P63010); test: beta-arrestin/AP2 interaction blockers – biochemical, validation set, GST-AP2 beads, flow cytometry, pilot screen (AID 504541;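 active = inhibition above 54%, about 3 SD of non-fluorescent compounds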;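 note: AP2 carries R879A mutation and is captured from E. coli lysate; bead-bound FITC arrestin peptide fluorescence measuring arrestin peptide binding to AP2; 0% = DMSO wells and 100% = excess unlabeled arrestin peptide control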); conditions: FITC arrestin peptide, at 10 µM, stronger effect = higher value, AP2 beta2 appendage fragment, R879A mutant
# [12] = cytosolic pH regulators acting via V-ATPase – S. cerevisiae, pHLuorin, HTS validation (AID 504600); conditions: V-ATPase proton transport, at 10 µM, stronger effect = higher value;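 note: plate controls were DMSO for no effect and reference compound for full effect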
# [13] = system: anti-desmoglein-3 scFv antibody binding to human DSG3; test: blockers of pathogenic pemphigus antibody–desmoglein-3 binding – biochemical, validation compound set, bead-based, flow cytometry, pilot screen (AID 588368;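 active = binding below the plate cutoff, the plate median minus 3 SD, with a reading above zero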;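 note: signal is the median channel fluorescence of bead-bound GFP antibody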); conditions: Protein G beads, DSG3-Fc, scFv-GFP binding, at 10 µM, stronger effect = lower value
# [14] = Nile Red efflux blockade in pump-expressing yeast – validation compound set, multiplex, phenotypic, pilot screen (AID 588506;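 active = efflux inhibition above 0.42, the validation set average plus 4 SD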;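 note: Nile Red retained in cells so higher fluorescence means more efflux inhibition; 0 = negative control wells and 1 = enniatin B 25 µM full block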); conditions: S. cerevisiae pump-expressing triplex, Nile Red efflux flow cytometry; at 10 µM; stronger effect = higher value; the pumps come from Candida albicans
# [15] = target: ATP-binding cassette sub-family B member 6 (Homo sapiens) (UniProt Q9NP58); test: blockers of ABCB6-driven porphyrin uptake – K562-ABCB6 cells, flow cytometry, validation set, pilot screen (AID 588550;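 active = inhibition above the screen-wide mean plus 3 SD, about 51%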;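 note: 0% = DMSO wells and 100% = benzethonium chloride 70 µM positive control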); conditions: K562-ABCB6 porphyrin accumulation, 1 h, at 10 µM, stronger effect = higher value
# [16] = AML differentiation inducers, ER-HoxA9 marrow cells – cell-based, GFP/MAC1 double positive, flow cytometry, validation set, primary screen (AID 588685;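 active = differentiation response of at least 50%, scaled between solvent and reference control, from cells with both markers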;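 note: compound exposure lasts four days before antibody staining and flow analysis; 0% = DMSO wells and 100% = 5 µM fulvestrant positive control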); conditions: stronger effect = higher value, normalized: vehicle 0, fulvestrant 100
# Sequence of Beta-adrenergic receptor kinase 1 (Homo sapiens) (P25098 whole entry, looked up): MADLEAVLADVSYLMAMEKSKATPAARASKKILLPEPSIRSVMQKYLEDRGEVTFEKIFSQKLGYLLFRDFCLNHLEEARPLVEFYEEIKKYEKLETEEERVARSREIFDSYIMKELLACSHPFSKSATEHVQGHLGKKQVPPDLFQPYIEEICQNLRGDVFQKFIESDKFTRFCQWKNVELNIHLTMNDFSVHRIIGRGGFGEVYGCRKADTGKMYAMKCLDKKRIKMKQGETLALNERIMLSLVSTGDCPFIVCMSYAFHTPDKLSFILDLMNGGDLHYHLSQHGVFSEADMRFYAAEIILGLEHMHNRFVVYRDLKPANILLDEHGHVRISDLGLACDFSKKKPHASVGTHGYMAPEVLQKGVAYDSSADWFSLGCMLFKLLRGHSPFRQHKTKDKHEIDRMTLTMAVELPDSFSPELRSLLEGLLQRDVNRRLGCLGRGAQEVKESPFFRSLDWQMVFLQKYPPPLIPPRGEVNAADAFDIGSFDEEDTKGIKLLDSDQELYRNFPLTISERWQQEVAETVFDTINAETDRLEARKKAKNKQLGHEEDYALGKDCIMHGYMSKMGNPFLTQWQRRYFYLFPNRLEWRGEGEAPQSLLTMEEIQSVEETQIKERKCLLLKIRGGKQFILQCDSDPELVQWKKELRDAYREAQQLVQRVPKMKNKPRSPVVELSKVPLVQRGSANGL
# Sequence of Beta-2 adrenergic receptor (Homo sapiens) (P07550 whole entry, looked up): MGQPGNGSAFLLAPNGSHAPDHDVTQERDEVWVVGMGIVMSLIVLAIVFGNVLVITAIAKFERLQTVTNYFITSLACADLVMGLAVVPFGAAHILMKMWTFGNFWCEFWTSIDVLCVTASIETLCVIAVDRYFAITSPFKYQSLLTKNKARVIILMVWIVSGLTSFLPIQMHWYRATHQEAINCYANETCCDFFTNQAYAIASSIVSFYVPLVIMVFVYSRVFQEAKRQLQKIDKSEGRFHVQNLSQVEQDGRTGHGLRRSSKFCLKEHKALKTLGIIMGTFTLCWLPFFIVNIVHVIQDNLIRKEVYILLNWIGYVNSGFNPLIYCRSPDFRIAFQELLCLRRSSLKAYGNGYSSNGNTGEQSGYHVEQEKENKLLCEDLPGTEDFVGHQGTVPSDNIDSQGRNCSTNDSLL
# Sequence of ATP-binding cassette sub-family B member 6 (Homo sapiens) (Q9NP58 whole entry, looked up): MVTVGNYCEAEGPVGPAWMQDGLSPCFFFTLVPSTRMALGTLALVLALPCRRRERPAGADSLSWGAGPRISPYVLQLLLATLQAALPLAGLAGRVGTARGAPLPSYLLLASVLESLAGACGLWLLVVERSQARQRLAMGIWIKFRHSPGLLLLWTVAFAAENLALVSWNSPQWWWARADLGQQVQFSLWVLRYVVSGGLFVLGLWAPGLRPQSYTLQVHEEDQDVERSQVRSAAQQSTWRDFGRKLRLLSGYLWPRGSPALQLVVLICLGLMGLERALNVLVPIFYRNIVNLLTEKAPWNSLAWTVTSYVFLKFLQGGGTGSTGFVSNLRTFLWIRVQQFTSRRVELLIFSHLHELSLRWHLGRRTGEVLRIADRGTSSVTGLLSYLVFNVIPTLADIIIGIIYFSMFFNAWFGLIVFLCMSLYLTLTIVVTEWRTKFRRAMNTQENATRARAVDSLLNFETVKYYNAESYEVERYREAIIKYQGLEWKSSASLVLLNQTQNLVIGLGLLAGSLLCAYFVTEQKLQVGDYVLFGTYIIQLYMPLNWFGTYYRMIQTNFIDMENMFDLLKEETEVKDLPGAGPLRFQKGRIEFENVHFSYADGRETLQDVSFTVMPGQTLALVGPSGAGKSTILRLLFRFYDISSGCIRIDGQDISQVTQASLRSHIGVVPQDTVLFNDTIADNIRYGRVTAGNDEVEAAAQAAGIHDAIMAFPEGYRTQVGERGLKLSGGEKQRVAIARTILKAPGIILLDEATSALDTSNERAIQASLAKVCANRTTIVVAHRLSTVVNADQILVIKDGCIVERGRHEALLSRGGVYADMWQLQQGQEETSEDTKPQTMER
# Sequence of AP-2 complex subunit beta (Homo sapiens) (P63010 whole entry, looked up, the tested form may be a part, one chain of several): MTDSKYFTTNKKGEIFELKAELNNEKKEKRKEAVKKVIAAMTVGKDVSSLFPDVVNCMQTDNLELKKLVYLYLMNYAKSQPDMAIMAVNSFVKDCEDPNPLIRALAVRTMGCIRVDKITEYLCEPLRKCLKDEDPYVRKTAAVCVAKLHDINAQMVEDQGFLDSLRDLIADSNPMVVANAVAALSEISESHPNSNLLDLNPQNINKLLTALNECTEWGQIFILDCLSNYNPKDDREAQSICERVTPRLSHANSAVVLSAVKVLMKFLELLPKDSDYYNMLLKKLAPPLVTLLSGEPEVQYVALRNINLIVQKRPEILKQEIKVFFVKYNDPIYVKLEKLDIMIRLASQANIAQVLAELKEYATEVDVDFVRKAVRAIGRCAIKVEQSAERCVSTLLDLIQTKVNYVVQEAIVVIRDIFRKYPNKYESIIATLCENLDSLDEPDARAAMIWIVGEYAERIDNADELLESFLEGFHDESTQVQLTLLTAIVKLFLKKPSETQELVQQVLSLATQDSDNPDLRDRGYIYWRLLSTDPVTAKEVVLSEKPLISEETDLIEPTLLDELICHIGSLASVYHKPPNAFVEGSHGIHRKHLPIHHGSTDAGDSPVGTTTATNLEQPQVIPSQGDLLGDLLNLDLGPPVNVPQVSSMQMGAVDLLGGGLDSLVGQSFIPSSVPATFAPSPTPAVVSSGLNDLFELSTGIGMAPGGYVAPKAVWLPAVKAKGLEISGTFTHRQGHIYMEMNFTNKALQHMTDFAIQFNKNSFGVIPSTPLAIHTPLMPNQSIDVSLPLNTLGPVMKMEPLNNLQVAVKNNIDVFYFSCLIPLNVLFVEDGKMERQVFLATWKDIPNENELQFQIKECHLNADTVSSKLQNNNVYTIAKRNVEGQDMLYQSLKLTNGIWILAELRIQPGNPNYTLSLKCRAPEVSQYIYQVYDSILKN
# Sequence of Integrin beta-1 (Homo sapiens) + Integrin alpha-4 (Homo sapiens) (P05556 whole entry, looked up): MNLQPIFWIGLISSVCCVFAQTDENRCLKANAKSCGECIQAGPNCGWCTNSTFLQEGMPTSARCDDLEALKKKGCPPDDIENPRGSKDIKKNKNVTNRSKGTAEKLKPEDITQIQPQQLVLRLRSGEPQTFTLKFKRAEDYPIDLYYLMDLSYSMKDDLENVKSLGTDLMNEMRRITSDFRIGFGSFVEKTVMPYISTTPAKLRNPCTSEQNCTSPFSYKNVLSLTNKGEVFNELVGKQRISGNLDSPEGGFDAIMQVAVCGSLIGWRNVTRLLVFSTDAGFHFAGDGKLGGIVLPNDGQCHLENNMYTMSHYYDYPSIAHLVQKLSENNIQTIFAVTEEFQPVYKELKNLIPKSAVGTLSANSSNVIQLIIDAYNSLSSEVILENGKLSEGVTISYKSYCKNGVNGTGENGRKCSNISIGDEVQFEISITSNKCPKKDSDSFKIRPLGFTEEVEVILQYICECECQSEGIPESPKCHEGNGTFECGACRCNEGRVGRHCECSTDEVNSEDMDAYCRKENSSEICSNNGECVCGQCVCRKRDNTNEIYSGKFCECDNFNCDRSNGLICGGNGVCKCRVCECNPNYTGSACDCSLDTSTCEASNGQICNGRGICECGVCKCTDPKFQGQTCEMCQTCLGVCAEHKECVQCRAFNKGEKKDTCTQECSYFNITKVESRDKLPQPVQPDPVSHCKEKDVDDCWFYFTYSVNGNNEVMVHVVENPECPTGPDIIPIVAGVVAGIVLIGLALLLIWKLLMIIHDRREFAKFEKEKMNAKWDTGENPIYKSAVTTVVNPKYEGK
# Sequence of Integrin beta-1 (Homo sapiens) + Integrin alpha-4 (Homo sapiens) (P13612 whole entry, looked up): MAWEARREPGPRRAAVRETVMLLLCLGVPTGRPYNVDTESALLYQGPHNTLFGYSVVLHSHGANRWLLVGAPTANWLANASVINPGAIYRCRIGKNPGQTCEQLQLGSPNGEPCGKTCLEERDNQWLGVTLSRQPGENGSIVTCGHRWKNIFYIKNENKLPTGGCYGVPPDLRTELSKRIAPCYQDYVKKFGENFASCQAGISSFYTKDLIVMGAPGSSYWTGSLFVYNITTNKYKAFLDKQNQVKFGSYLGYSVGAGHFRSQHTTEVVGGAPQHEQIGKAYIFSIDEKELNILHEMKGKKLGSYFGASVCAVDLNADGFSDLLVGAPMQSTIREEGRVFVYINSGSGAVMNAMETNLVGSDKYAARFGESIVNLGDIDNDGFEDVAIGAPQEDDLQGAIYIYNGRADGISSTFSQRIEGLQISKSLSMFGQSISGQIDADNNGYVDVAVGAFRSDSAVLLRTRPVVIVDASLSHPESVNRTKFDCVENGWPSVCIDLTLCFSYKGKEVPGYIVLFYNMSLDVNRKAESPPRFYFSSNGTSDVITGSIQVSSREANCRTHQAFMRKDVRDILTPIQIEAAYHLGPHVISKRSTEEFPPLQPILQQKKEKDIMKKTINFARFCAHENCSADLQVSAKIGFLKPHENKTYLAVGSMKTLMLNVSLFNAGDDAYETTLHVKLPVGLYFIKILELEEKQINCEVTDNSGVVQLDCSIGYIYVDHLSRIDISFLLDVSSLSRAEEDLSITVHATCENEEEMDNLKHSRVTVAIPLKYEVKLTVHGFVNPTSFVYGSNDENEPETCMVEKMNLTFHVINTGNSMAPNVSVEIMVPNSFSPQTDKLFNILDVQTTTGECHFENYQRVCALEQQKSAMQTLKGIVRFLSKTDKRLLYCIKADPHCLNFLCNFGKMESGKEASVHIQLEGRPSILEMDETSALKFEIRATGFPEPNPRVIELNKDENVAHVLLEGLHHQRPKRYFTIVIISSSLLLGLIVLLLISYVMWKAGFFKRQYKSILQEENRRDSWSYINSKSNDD
Structure (SMILES),percent of DMSO control GFP [1],GFP response vs DMSO [2],percent response of DMSO control [3],GFP response vs DMSO [4],"GFP response, % of DMSO [5]",double positive events [6],vesicle binding response [6],inhibition [7],superoxide response (% of plate) [8],aptamer binding inhibition [9],response [10],inhibition [11],response [12],binding (% of control) [13],efflux inhibition (fraction of control) [14],inhibition [15],differentiation response [16]
Cc1ccc(C(=O)NCCNC(=O)c2ccccc2)cc1,92.8% (inactive),96.6% (inactive),88% (inactive),98.3% (inactive),103% (inactive),69.2%,179% (inactive),13.4% (inactive),102% (inactive),0% (inactive),-20.1% (inactive),-2.62% (inactive),-1.2% (inactive),103% (inactive),-0.04 (inactive),4% (inactive),-18.8% (inactive)
COC(=O)c1ccc(OCCCCN2CC(C)OC(C)C2)cc1 (stereo not drawn),104% (inactive),99.7% (inactive),105% (inactive),95.9% (inactive),102% (inactive),63.1%,228% (inactive),-3.77% (inactive),106% (inactive),0% (inactive),2.87% (inactive),-5.73% (inactive),2.09% (inactive),98.3% (inactive),0.39 (inactive),5% (inactive),-11.9% (inactive)
CC1(C)Oc2ccc(C#N)cc2[C@@H](N2CCCC2=O)[C@@H]1O,97.9% (inactive),115% (inactive),116% (inactive),78.7% (inactive),99.1% (inactive),63%,180% (inactive),2.58% (inactive),93% (inactive),-1% (inactive),-6.3% (inactive),1.01% (inactive),0.27% (inactive),100% (inactive),-0.09 (inactive),6% (inactive),0% (inactive)
O=C(O)C(O)c1ccccc1 (stereo not drawn),101% (inactive),95.6% (inactive),105% (inactive),99.1% (inactive),102% (inactive),53.8%,90.5% (inactive),-6.45% (inactive),96.6% (inactive),5% (inactive),3.86% (inactive),-5.56% (inactive),1.56% (inactive),104% (inactive),-0.12 (inactive),12% (inactive),-3.11% (inactive)
Cc1onc(-c2c(Cl)cccc2Cl)c1C(=O)NC1C(=O)N2C1SC(C)(C)C2C(=O)O (stereo not drawn),99.7% (inactive),103% (inactive),100% (inactive),117% (inactive),113% (inactive),59.6%,207% (inactive),-6.23% (inactive),83.9% (inactive),0% (inactive),-26.4% (inactive),5.02% (inactive),-4.49% (inactive),103% (inactive),0 (inactive),3% (inactive),-12.9% (inactive)
COc1cc(C2NCCc3c2[nH]c2ccccc32)ccc1OC(C)C (stereo not drawn),105% (inactive),103% (inactive),106% (inactive),90.4% (inactive),104% (inactive),58.1%,85.7% (inactive),5.61% (inactive),95.7% (inactive),0% (inactive),9.28% (inactive),1.29% (inactive),0.8% (inactive),104% (inactive),0.08 (inactive),9% (inactive),-10.4% (inactive)
COc1cc(CNCc2ccc(OC)c(OC)c2OC)cc(OC)c1,105% (inactive),110% (inactive),105% (inactive),104% (inactive),112% (inactive),60.7%,178% (inactive),33.8% (inactive),106% (inactive),2% (inactive),-16% (inactive),64.9% (active),22.7% (active),102% (inactive),0 (inactive),1% (inactive),-11.9% (inactive)
COc1ccc(C2=C(CN(C)C)C(c3ccccc3)c3ccccc3O2)cc1 (stereo not drawn),102% (inactive),105% (inactive),96.6% (inactive),92% (inactive),99.7% (inactive),61.4%,6270% (inactive),3.7% (inactive),102% (inactive),-2% (inactive),10.4% (inactive),12.1% (inactive),-5.6% (inactive),104% (inactive),-0.14 (inactive),7% (inactive),0.24% (inactive)
CN(C)CCOC(c1ccccc1)c1ccccc1 (tested in a mixture with another compound),103% (inactive),99.3% (inactive),98.9% (inactive),91.4% (inactive),96.4% (inactive),58.3%,138% (inactive),13% (inactive),91.9% (inactive),3% (inactive),-5.43% (inactive),-10.1% (inactive),-1% (inactive),93.3% (inactive),0.27 (inactive),2% (inactive),5.13% (inactive)
